Bioassay records as filed in PubChem.
Hits are enriched below; roughly 4.6% of the tested compounds scored in any of these assays.
VACV Venus inh = qHTS for Stage-Specific Inhibitors of Vaccinia Orthopoxvirus: Venus Reporter Primary qHTS; Potency, µM (titrated, usually from 36.5 µM), for inactives: top-dose activity change, negative = inhibition, usual class: inhibitors; 330,000 tested, 0.46% active; Vaccinia virus Venus reporter expression, fluorescence; calls by dose curve; tested in A549 cells; note: nearly all actives have a fitted effect of over 30% in size
Vaccinia mCherry = qHTS for Stage-Specific Inhibitors of Vaccinia Orthopoxvirus: mCherry Reporter Primary qHTS. Vaccinia virus mCherry reporter infection, fluorescence. Potency, µM (titrated, usually from 36.5 µM), inactives show top-dose activity change, negative = inhibition, actives largely listed as inhibitors. 310,000 tested, 0.63% active. AID 720579, 2013; calls by dose curve; tested in A549 cells; note: nearly all actives have a fitted effect of over 35% in size
MARV entry inh = qHTS for inhibitors of binding or entry into cells for Marburg Virus. 300,000 tested, 1.8% active. Potency, µM (series often up to 37.8 µM), for inactives: at the highest dose activity change, negative = inhibition, actives largely listed as inhibitors. Marburg virus pseudotyped entry inhibition, cell reporter; calls by dose curve; tested in HEK293 cells
LASV entry inh = qHTS for Inhibitors of binding or entry into cells for Lassa Virus | Lassa virus pseudotype entry inhibition, cell reporter | Potency, µM (series often up to 37.9 µM), inactives show at the highest dose activity change, negative = inhibition, actives largely listed as inhibitors | 300,000 tested, 1.2% active | AID 540256, 2011; calls by dose curve; tested in HEK293 cells; note: nearly all actives have a fitted effect of over 50% in size
HCV inhibitor = qHTS Assay for Inhibitors of Hepatitis C Virus (HCV); Huh7.5.1 HCVcc-Cre infection, luciferase reporter, 44 h; Potency, µM (doses to about 41.8 µM), inactives show top-dose activity change, negative = inhibition, hits mostly inhibitors; 340,000 tested, 3.4% active; active = well fitted inhibition curve with a large enough effect; inconclusive = small, poorly fitted or top-dose-only effect, or another doubt; inactive = no such curve, though single readings can be large or run the other way
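Whole-lifecycle infectious HCVcc-Cre system; cells 1,000/well, compound then virus (~0.5 moi) added 4 h after plating, 44 h culture. Luciferase read 15 sec following 15 min substrate incubation, room temp.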
* marks the source's active call; other numbers are inactive results; i = inactive; ? = inconclusive; nt = no result given; ! = a repeat was not active; [ ] = dose if it differs, or a comment. % is set by controls: 0 for no effect and ±100 for the full control effect; potency is the fitted concentration of half-maximal effect.

SMILES | VACV Venus inh | Vaccinia mCherry | MARV entry inh | LASV entry inh | HCV inhibitor
CCOC(=O)c1ccc(N=c2sc(C(=O)OC)cc(=O)n2CCCN2CCOCC2)cc1 | 15% | -2% | -4% | nt | ?
C1=C(CCNc2ncnc3nc[nH]c23)CCCC1 | -28% | -26% | -41% | -27% | 10µM*
COc1cccc(C(=O)Nc2ccc3c(cc2=O)[C@@H](NC(C)=O)CCc2cc(OC)c(OC)c(OC)c2-3)c1 | nt | nt | nt | nt | 32µM*
Cc1cc(N2CCN(C)CC2)nc2ccc(NC(=S)NCc3cccs3)cc12 | -16% | ? | ? | ? | 10µM*
COc1cc(C2C(C#N)=C(N)Oc3cc(N)ccc32)cc(OC)c1OC (centres undefined) | ? | nt | 5.6µM* | ? | -25%
CCCCN(CC)CCCNC(=S)Nc1ccc2nc(N3CCN(C)CC3)cc(C)c2c1 | -9% | -19% | 2.5µM* | ? | -30%
COc1ccc(S(=O)(=O)N2CCc3ccccc32)cc1C(=O)OCc1c(C)noc1C | -21% | -7% | 3.5µM* | 18µM* | ?
Cc1ccc(Oc2nc(-c3ccccc3)ncc2S(C)(=O)=O)cc1 | -7% | nt | ? | 8% | 3%
Cc1oc(-c2ccc(Cl)cc2)nc1CN1CCCC(C(=O)NCc2ccco2)C1 (centres undefined) | nt | nt | ? | -1% | 13µM*
CCc1ccc(-c2[nH]nc3nc(-c4cc(OC)ccc4OC)cc(C(=O)O)c23)cc1 | -6% | -4% | nt | ? | nt
Cc1cccc(C)c1NC(=O)[C@H]1CCCCN1C | nt | nt | 10% | nt | nt
CO[C@H]1[C@H](NC(=O)c2ccncc2)c2ccccc2C12CCN(C(=O)c1ccoc1)CC2 | 6% | -6% | nt | nt | nt
CCc1ccc(C(=O)NNc2ccccc2F)cc1 | -3% | ? | 4.5µM* | ? | -2%
CCOc1nc(N2CCCCC2)nc(-n2cc(-c3ccccc3)nn2)n1 | -8% | nt | -5% | -2% | 4%
CC(C)N1C(=O)/C(=C\c2nc3ccccc3c(=O)n2-c2ccccc2)c2ccccc21 | ? | 11µM* | ? | ? | ?
COc1ccc2nc(C)cc(N3CCN(S(=O)(=O)c4ccccc4F)CC3)c2c1 | nt | nt | nt | nt | 7.1µM*
CC(C)(C(=O)O)c1ccc([C@@H](O)CCCN2CCC(C(O)(c3ccccc3)c3ccccc3)CC2)cc1 | nt | nt | 10% | nt | nt
C=CCN(C#N)c1nc(OC)nc(N2CCCC2)n1 | -25% | -14% | 8%[46.1 µM] | ? | ?
COc1ccc(OC)c(CCNC(=O)CS(=O)(=O)Cc2nc(-c3cccc(Cl)c3)oc2C)c1 | -4% | -7% | -15%[46.1 µM] | 0%[46.1 µM] | nt
Cc1cccc(-c2cc3nc4c(c(N5CCC6(CC5)OCCO6)n3n2)CCCC4)c1 | -3% | -16% | ? | 3% | 10µM*
Cc1ccc(OCc2ccc(C(=O)NN)o2)c([N+](=O)[O-])c1 | nt | nt | nt | nt | 3%
CCN(CC)c1nc(OCCNC(=O)Nc2ccccc2)nc(N(CC)CC)n1 | 11µM* | nt | ? | ? | -30%
Clc1ccc(OCCCCCN2CCCC2)c(Br)c1 | -1% | -13% | ? | ? | 10µM*
Cc1nc(C)c(-c2csc(Nc3cccnc3)n2)s1 | nt | nt | ? | -3% | ?
COc1ccccc1N1CCN(C(=O)CCCN2C(=O)c3cccc4cccc(c34)C2=O)CC1 | -27% | 11µM* | ? | -15% | 8.9µM*
SMILES | VACV Venus inh | Vaccinia mCherry | MARV entry inh | LASV entry inh | HCV inhibitor
COc1ccc(-c2cn(-c3ccc(C)cc3C)c(=O)[nH]2)cc1OC | -8% | ? | nt | nt | 11µM*
FC(F)Oc1ccc(NC(=S)NCc2ccccc2)cc1Cl | nt | nt | 12% | -15% | 13µM*
CCCC[C@@H](CNC)NC[C@H](Cc1ccc(O)cc1)NCCc1ccc(OCC)cc1 | 13µM* | ? | nt | nt | ?
O=C(c1cccc(S(=O)(=O)N2CCc3ccccc32)c1)N1CCN(c2ccccc2)CC1 | -10% | -25% | ? | 4µM* | 10µM*
Cc1cccn2c3c(c(=O)nc12)C(c1ccc(F)cc1)CC(=O)N3 (centres undefined) | -7% | -8% | nt | 1%[46.1 µM] | nt
c1ccn2cc(-c3ccc4c(c3)OCCO4)nc2c1 | -15% | -13% | nt | nt | -9%
O=C(COC(=O)c1ccc(Br)o1)Nc1nc2ccccc2s1 | nt | nt | 14% | 5% | 0%
Cc1ccc(C(=O)c2c(N)c(C(=O)Nc3ccccc3Cl)c3ccccn23)cc1 | -6% | -8% | ? | 18%[46.1 µM] | nt
CCN(CC)CCSc1nnc2c3ccccc3n(CCc3ccccc3)c2n1 | ? | ? | nt | nt | 10µM*
CN(C)Cc1ccccc1-c1nccc(NCc2cccs2)n1 | 6% | -7% | nt | nt | nt
Cc1cc(=O)oc2cc(OCC(=O)N3CCN(C(=O)C4COc5ccccc5O4)CC3)ccc12 (centres undefined) | nt | nt | nt | nt | 18µM*
CCn1cc(C(=O)NCCc2ccccc2)c(=O)c2cc(S(=O)(=O)N3CCc4ccccc4C3)ccc21 | -29% | -17% | 18%[46.1 µM] | ? | nt
CC1SC(=S)N(c2ccc(N(C)C)cc2)C1=O (centres undefined) | -29% | 11µM* | 1%[46.1 µM] | 4%[46.1 µM] | ?
C/C(=N\NC(N)=S)c1ccc2c(c1)OCCO2 | ? | ? | -2% | -27% | ?
COc1ccc(-n2c(O)c(/C=N/Nc3nc(C)cc(C)n3)c3ccccc3c2=O)cc1OC | ? | ? | ? | ? | 2.8µM*
Cc1ccc2c(c1)/C(=C/c1ccccc1F)C(=O)N2 | -29% | -14% | nt | nt | ?
CCCN(CCC)CCNC(=O)C1CCN(c2nc3ccc(CC)cc3s2)CC1 | -5%[7.34 µM] | -10%[7.34 µM] | ? | ? | nt
O=C(CSC1=NS(=O)(=O)c2cc(Cl)ccc2N1)c1ccc(Cl)cc1 | -6% | -15% | 1%[46.1 µM] | ? | 19%
COC(=O)C1=C(C)N=C2S[C@@H](C)C(=O)N2[C@H]1c1cccs1 | nt | nt | 6% | nt | nt
Cc1cccn2c(=O)c(C=O)c(Cl)nc12 | -14% | -15% | ? | ? | ?
C=CCNC(=O)N1C2=NC(C(=O)OC)=C(C(=O)OC)[C@@H]3N(C)c4ccccc4[C@]23C[C@H]1CO | nt | nt | -31%[14.2 µM] | ? | nt
